# Laboratory results published in PubChem BioAssay (NCATS).
# Inconclusive results are not listed. Entries that show only a call come without a potency. Activity calls are given as the source filed them. Calls follow the shape of the dose curve; as a rule, active = well fitted curve in the direction sought with a large enough effect; inconclusive = small, poorly fitted or top-dose-only effect, or another doubt; inactive = no such curve, though single readings can be large; an effect the other way counts as inactive or inconclusive.
# What was measured:
# [1] = Quantitative High-Throughput drug screen in 47 multiple myeloma cell lines against the NCATS MIPE library collection: Karpas620_DSMZ cell viability assay (AID 1918959); also: nearly all actives have a fitted effect of over 30% in size; also: potency is read from the fitted curve at half-maximal effect
# Outline: (§1)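 Viability readout: CellTiter-Glo luminescence following 5 min room-temperature incubation with reagent. Prior exposure: 48 h, 37C, humidified 5% CO2, 500 cells per well.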
# [2] = Quantitative High-Throughput drug screen in 47 multiple myeloma cell lines against the NCATS MIPE library collection: KMM1_JCRB cell viability assay (AID 1918960); also: nearly all actives have a fitted effect of over 30% in size; also: potency is read from the fitted curve at half-maximal effect
# Outline: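 Myeloma cells, 500 per well, were exposed to MIPE 4.0 drugs by pin transfer for 48 h at 37 °C, 5% CO2. Viability was read as ATP luminescence with CellTiter-Glo, normalised to DMSO-only (100%) and medium-only (0%) wells.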
# [3] = Quantitative High-Throughput drug screen in 47 multiple myeloma cell lines against the NCATS MIPE library collection: JIM3_ECACC cell viability assay (AID 1918963; also: nearly all actives have a fitted effect of over 35% in size; also: potency is read from the fitted curve at half-maximal effect)
# Outline: as §1
# [4] = Quantitative High-Throughput drug screen in 47 multiple myeloma cell lines against the NCATS MIPE library collection: JIM1_ECACC cell viability assay (AID 1918964; also: potency is read from the fitted curve at half-maximal effect)
# Outline: (§2)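 Myeloma cells (500 per well) were exposed to MIPE 4.0 compounds by pin transfer and incubated 48 hours at 37C, 5% CO2. Viability was read as ATP by CellTiter-Glo luminescence, normalised to DMSO (100%) and media-only (0%) wells.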
# [5] = Quantitative High-Throughput drug screen in 47 multiple myeloma cell lines against the NCATS MIPE library collection: INA6_PLB cell viability assay (AID 1918965; also: nearly all actives have a fitted effect of over 55% in size; also: potency is read from the fitted curve at half-maximal effect)
# Outline: (§3)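 Approved and investigational drugs from MIPE 4.0 were added by pin tool to 500 cells per well. After 48 hours at 37C, ATP-based CellTiter-Glo luminescence indicated remaining viability.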
# [6] = Quantitative High-Throughput drug screen in 47 multiple myeloma cell lines against the NCATS MIPE library collection: JJN3_DSMZ cell viability assay (AID 1918966; also: nearly all actives have a fitted effect of over 50% in size; also: potency is read from the fitted curve at half-maximal effect)
# Outline: as §2
# [7] = Quantitative High-Throughput drug screen in 47 multiple myeloma cell lines against the NCATS MIPE library collection: H1112_PLB cell viability assay (AID 1918967; also: nearly all actives have a fitted effect of over 30% in size; also: potency is read from the fitted curve at half-maximal effect)
# Outline: as §2
# [8] = Quantitative High-Throughput drug screen in 47 multiple myeloma cell lines against the NCATS MIPE library collection: Karpas25_ECACC cell viability assay (AID 1918968; also: nearly all actives have a fitted effect of over 35% in size; also: potency is read from the fitted curve at half-maximal effect)
# Outline: as §2
# [9] = Quantitative High-Throughput drug screen in 47 multiple myeloma cell lines against the NCATS MIPE library collection: KMS27_JCRB cell viability assay (AID 1918970); conditions: KMS27 myeloma cells, CellTiter-Glo ATP viability, 48 h; viability (% of DMSO): at 45.8 µM (top of the series); also: nearly all actives have a fitted effect of over 30% in size; also: potency is read from the fitted curve at half-maximal effect
# Outline: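 Luminescent ATP read-out (CellTiter-Glo, 5 min at room temperature) after 48 h compound exposure of 500 KMS27_JCRB cells per well; DMSO wells define full viability and media-only wells zero.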
# [10] = Quantitative High-Throughput drug screen in 47 multiple myeloma cell lines against the NCATS MIPE library collection: KMS12BM_JCRB cell viability assay (AID 1918971); also: nearly all actives have a fitted effect of over 35% in size; also: potency is read from the fitted curve at half-maximal effect
# Outline: as §1
# [11] = Quantitative High-Throughput drug screen in 47 multiple myeloma cell lines against the NCATS MIPE library collection: KMS12PE_JCRB cell viability assay (AID 1918972); also: nearly all actives have a fitted effect of over 30% in size; also: potency is read from the fitted curve at half-maximal effect
# Outline: as §3
# [12] = Quantitative High-Throughput drug screen in 47 multiple myeloma cell lines against the NCATS MIPE library collection: KMS21BM_JCRB cell viability assay (AID 1918974); conditions: ATP luminescence, 48 h; viability: at 45.8 µM (top of the series); also: potency is read from the fitted curve at half-maximal effect
# Outline: as §2
# [13] = Quantitative High-Throughput drug screen in 47 multiple myeloma cell lines against the NCATS MIPE library collection: KMS26_JCRB cell viability assay (AID 1918975); also: nearly all actives have a fitted effect of over 45% in size; also: potency is read from the fitted curve at half-maximal effect
# Outline: as §1
# [14] = Quantitative High-Throughput drug screen in 47 multiple myeloma cell lines against the NCATS MIPE library collection: NCIH929_DSMZ cell viability assay (AID 1918978); also: nearly all actives have a fitted effect of over 35% in size; also: potency is read from the fitted curve at half-maximal effect
# Outline: (§4)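 MIPE 4.0 approved/investigational drugs; 500 cells/well; 48 h 37 °C humidified 5% CO2; CTG luminescence readout; DMSO = 100%, media = 0% viability.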
# [15] = Quantitative High-Throughput drug screen in 47 multiple myeloma cell lines against the NCATS MIPE library collection: KMS20_JCRB cell viability assay (AID 1918973); also: nearly all actives have a fitted effect of over 45% in size; also: potency is read from the fitted curve at half-maximal effect
# Outline: as §2
# [16] = Quantitative High-Throughput drug screen in 47 multiple myeloma cell lines against the NCATS MIPE library collection: MMM1_PLB cell viability assay (AID 1918976); also: nearly all actives have a fitted effect of over 35% in size; also: potency is read from the fitted curve at half-maximal effect
# Outline: as §4
# [17] = Quantitative High-Throughput drug screen in 47 multiple myeloma cell lines against the NCATS MIPE library collection: MOLP8_DSMZ cell viability assay (AID 1918977); also: nearly all actives have a fitted effect of over 45% in size; also: potency is read from the fitted curve at half-maximal effect
# Outline: as §4
# [18] = Quantitative High-Throughput drug screen in 47 multiple myeloma cell lines against the NCATS MIPE library collection: KHM11_PLB cell viability assay (AID 1918962); also: nearly all actives have a fitted effect of over 35% in size; also: potency is read from the fitted curve at half-maximal effect
# Outline: as §1
# [19] = Quantitative High-Throughput drug screen in 47 multiple myeloma cell lines against the NCATS MIPE library collection: Karpas417_ECACC cell viability assay (AID 1918961); conditions: Karpas417 myeloma viability, CellTiter-Glo ATP luminescence, 48 h; viability (% of DMSO): at 45.8 µM (top of the series)
# Outline: as §3
SMILES,Potency [1],Potency [2],Potency [3],Potency [4],Potency [5],Potency [6],Potency [7],Potency [8],Potency [9],Potency [10],Potency [11],Potency [12],Potency [13],Potency [14],Potency [15],Potency [16],Potency [17],Potency [18],Potency [19]
COc1cc([C@@H]2c3cc4c(cc3[C@@H](O[C@@H]3O[C@@H]5CO[C@@H](c6cccs6)O[C@@H]5[C@H](O)[C@@H]3O)[C@H]3COC(=O)[C@H]23)OCO4)cc(OC)c1O,2960 nM (active),743 nM (active),833 nM (active),209 nM (active),46.9 nM (active),13200 nM (active),590 nM (active),1870 nM (active),132 nM (active),1320 nM (active),1320 nM (active),1870 nM (active),16600 nM (active),14800 nM (active),–,–,–,–,–
Nc1nc2c(c(=O)[nH]1)N(C=O)[C@H](CNc1ccc(C(=O)N[C@@H](CCC(=O)O)C(=O)O)cc1)CN2,inactive,inactive,inactive,inactive,inactive,–,inactive,inactive,inactive,inactive,inactive,–,–,inactive,–,–,–,–,–
CC(C(C)N1CC(=O)NC(=O)C1)N1CC(=O)NC(=O)C1 (configuration not stated),inactive,inactive,inactive,–,–,–,inactive,inactive,–,590 nM (active),1320 nM (active),332 nM (active),–,inactive,inactive,–,–,–,–
CC(C)C[C@H](NC(=O)[C@@H](NC(=O)c1cccc(-c2ccccc2)n1)[C@@H](C)O)B(O)O,14.8 nM (active),7.4 nM (active),37.2 nM (active),10.5 nM (active),1 nM (active),41.8 nM (active),33.2 nM (active),13.2 nM (active),23.5 nM (active),37.2 nM (active),10.5 nM (active),–,41.8 nM (active),11.8 nM (active),33.2 nM (active),3720 nM (active),–,–,–
CON=C(C(=O)N[C@@H]1C(=O)N2C(C(=O)O)=C(CSC(=O)c3ccco3)CS[C@H]12)c1csc(N)n1,inactive,inactive,–,–,inactive,inactive,–,16600 nM (active),–,inactive,–,–,inactive,–,inactive,–,–,–,–
CC(C)[C@H](CO)Nc1nc(Nc2cccc(Cl)c2)c2ncn(C(C)C)c2n1,inactive,inactive,18700 nM (active),–,18700 nM (active),–,26400 nM (active),26400 nM (active),–,20900 nM (active),–,–,23500 nM (active),18700 nM (active),20900 nM (active),26400 nM (active),18700 nM (active),–,–
CC(Oc1ccc(O)cc1)(P(=O)(O)O)P(=O)(O)O,inactive,inactive,–,inactive,–,–,inactive,–,inactive,–,inactive,–,inactive,inactive,–,inactive,inactive,inactive,–
O=C(Nc1cccc(Nc2ncc(Br)c(NCCc3cnc[nH]3)n2)c1)N1CCCC1,inactive,inactive,–,–,743 nM (active),11800 nM (active),9350 nM (active),5900 nM (active),–,18700 nM (active),–,–,10500 nM (active),7430 nM (active),–,18700 nM (active),6620 nM (active),1180 nM (active),–
OC[C@@H](O)[C@@H](O)[C@H](O)[C@@H](O)CO,inactive,inactive,inactive,inactive,inactive,inactive,–,inactive,inactive,inactive,inactive,–,inactive,inactive,–,–,inactive,–,–
C#CCC(Cc1cnc2nc(N)nc(N)c2n1)c1ccc(C(=O)N[C@@H](CCC(=O)O)C(=O)O)cc1 (some centres not stated),inactive,–,46.9 nM (active),inactive,–,66.2 nM (active),132 nM (active),11800 nM (active),inactive,inactive,inactive,–,105 nM (active),118 nM (active),inactive,inactive,–,–,inactive
C[C@H]1COc2c(N3CCN(C)CC3)c(F)cc3c(=O)c(C(=O)O)cn1c23,inactive,inactive,–,inactive,–,–,inactive,inactive,–,inactive,–,–,inactive,inactive,–,–,–,–,inactive
CC(C)(C)c1nc2c3cc[nH]c(=O)c3c3cc(F)ccc3c2[nH]1,inactive,–,1870 nM (active),inactive,418 nM (active),662 nM (active),1180 nM (active),–,inactive,–,inactive,–,11.8 nM (active),–,1320 nM (active),662 nM (active),–,1480 nM (active),–
CC(C)(C)[N+]([O-])=Cc1ccc(S(=O)(=O)O)cc1S(=O)(=O)O,inactive,inactive,–,inactive,–,inactive,inactive,inactive,inactive,–,–,–,inactive,inactive,inactive,–,inactive,–,–
